Sampled rows, rich in hits. Any-hit rate of the full collection: about 3.7%.
HTT-AS promoter – activators of huntingtin-antisense promoter activity. 0.24% of 48,000 active. AID 1508624. HEK293 HTT-AS promoter firefly luciferase reporter, 24 h; response scale: percent change from vehicle, -100% = no light. Potency, µM (top dose mostly 57.5 µM), for the others: top-dose activity change, positive = activation, usual class: activators; note: potency is the fitted concentration of half-maximal effect; nearly all actives have a fitted effect of over 55% in size
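HEK293 Fluc reporter, 2,500 cells/well, 24 h pre-culture; cpds up to 57.5 uM final, 24 h 37 degrees C; Dual-Glo, 10 min RT; normalized vehicle = 0%, zero RLU = -100%.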
DRV1 agonist – activates human resolvin D1 receptor GPR32 | O75388 | AID 1346428 | activation, % at 76.9 µM | 2.5% of 48,000 active | CHO-K1 GPR32 beta-arrestin PathHunter luminescence, 90 min; zero percent set by DMSO-only wells;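 active = activation of at least 60% and not above a set upper limit, about 1 call in 100 departs from these limits; inconclusive = activation of 40% to 60%, or above that upper limit; inactive = activation under 40%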; note: 0% is about no effect
Target sequence (O75388 whole entry, looked up): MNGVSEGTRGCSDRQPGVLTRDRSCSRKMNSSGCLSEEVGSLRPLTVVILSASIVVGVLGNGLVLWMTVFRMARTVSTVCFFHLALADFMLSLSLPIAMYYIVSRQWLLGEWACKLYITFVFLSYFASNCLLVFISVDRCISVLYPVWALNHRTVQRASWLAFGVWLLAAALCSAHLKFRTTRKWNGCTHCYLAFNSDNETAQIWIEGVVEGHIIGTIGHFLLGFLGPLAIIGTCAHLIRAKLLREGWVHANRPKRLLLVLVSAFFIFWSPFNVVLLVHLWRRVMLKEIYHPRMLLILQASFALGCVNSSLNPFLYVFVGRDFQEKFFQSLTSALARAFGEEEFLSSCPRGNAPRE
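GPR32 activation in stably transfected CHO-K1 cells, detected as beta-arrestin recruitment by enzyme-fragment complementation. Compound exposure: 90 min, 37 °C.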
HTT prom inh – HTT promoter inhibition. Potency, µM (top dose mostly 57.5 µM), without a hit: at the highest dose activity change, negative = inhibition, hits mostly inhibitors. 0.93% of 48,000 active. HEK293 HTT promoter firefly luciferase reporter, 24 h; note: potency is the fitted concentration of half-maximal effect; nearly all actives have a fitted effect of over 50% in size
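HEK293 luciferase promoter-reporter cells (2,500/well) plated 24 h, then compounds added at up to 57.5 uM final for 24 h at 37 °C. Firefly luminescence by Dual-Glo, normalized to vehicle (0%) and zero RLU (-100%).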
Starred values were filed as active, the others as inactive; ? = inconclusive; nt = not tested or not shown; ! = repeats disagree; [ ] = another dose, or the depositor's remark. Unless noted, calls come from the whole dose curve; as a rule, active = well fitted curve in the direction sought with a large enough effect; inconclusive = small, poorly fitted or top-dose-only effect, or another doubt; inactive = no such curve, though single readings can be large; an effect the other way counts as inactive or inconclusive.

SMILES	HTT-AS promoter	DRV1 agonist	HTT prom inh
Cc1cccc(C(=O)Nc2ccc(-c3nc4cc(C(C)C)ccc4o3)cc2)c1	0.0%	19.3	?
Cc1cc2nc(-c3cccc(NC(=O)COc4ccc(Cl)c(C)c4)c3)oc2cc1C	?	1.7	41.3%
COc1cc(C(=O)N2CCC(c3nc4ccccc4s3)CC2)cc(OC)c1OC	-17.5%	?	?
Cc1ccc(S(=O)(=O)N(CC(O)Cn2c3ccccc3c3ccccc32)c2cccc(C(=O)N(C)C)c2)cc1 (stereo unspecified)	-43.2%	26.7	-19.8%
COc1ccc(OCC(O)Cn2c(NCCO)nc3c2c(=O)n(C)c(=O)n3C)cc1 (stereo unspecified)	-67.4%	-9.3	14.1µM*
O=C(Nc1ccc(OC(F)(F)F)cc1)c1noc2c1CCCC2	1.12µM*	-14.1	107.3%
Nc1c(I)cc(I)c(C(=O)N(CCC(=O)O)c2ccccc2)c1I	-23.6%	-21.2	-5.1%
CC(C)OCCCNC(=O)Cn1c(-c2cccs2)cc2cc(F)ccc21	-31.7%	16.3	?
CCOc1ccc(Nc2nc(N)c(C(=O)c3ccccc3Cl)s2)cc1	-24.9%	27.4	-28.7%
CCc1ccc(NC(=O)Cn2nnc(C(=O)Nc3cc(C)ccc3OC)c2N)cc1	-13.2%	74.3*	-25.9%
CCOc1ccc(CCNC(=O)CCc2c(C)nc3c(c(C)nn3-c3ccccc3)c2C)cc1OCC	-36.1%	-3.5	-21.6%
NS(=O)(=O)c1ccc(CCNc2nccn(-c3cccc(C(F)(F)F)c3)c2=O)cc1	-26.5%	63.1*	?
Cc1ccc(NC(=O)C2CCCN2S(=O)(=O)c2ccc3c(c2)n(C)c(=O)c(=O)n3C)cc1 (stereo unspecified)	-6.1%	-9.2	-13.6%
O=C(Nc1ccc(F)c(F)c1)c1ccc(F)c(S(=O)(=O)N2CCC3(CC2)OCCO3)c1	-84.9%	24.1	?
Cc1cc(C)cc(N(CC(=O)Nc2ccc(C(F)(F)F)cc2)S(=O)(=O)c2c(C)[nH]c(=O)[nH]c2=O)c1	-19.6%	112.5*	?
CCOC(=O)CNC(c1ccccc1)c1cc(Br)ccc1NC(=O)c1ccc(Cl)cc1 (stereo unspecified)	5.0%[11.5 µM]	-33.0	?
C=Cc1ccc(Cn2c(C(=O)O)c(CNCCc3ccco3)c3ccc(C)cc32)cc1	-36.5%	88.5*	-24.9%
CCc1ccccc1NC(=O)c1ccc(Cn2nc(N3CCN(c4ccccc4)CC3)ccc2=O)o1	-42.4%	63.3*	?
Cc1cc(C)c2c(C)c(C(=O)N3CCC(c4nc5ccccc5s4)CC3)oc2c1	-23.0%[11.5 µM]	8.2	?
O=C(Nc1ccc(S(=O)(=O)N2CCC(c3nc4ccccc4s3)CC2)cc1)c1ccc(F)cc1	-11.9%	-1.8	-10.9%
N#CCNC(=O)c1ccc(-c2ccnc(Nc3ccc(N4CCOCC4)cc3)n2)cc1	?	nt	2.6%
Cc1ccc(-c2ncn(-c3ccc(Nc4nccc(-c5cccc(N6CCOCC6)c5)n4)cc3)n2)cn1	1.22µM*	nt	68.5%
Nc1ccccc1NC(=O)c1ccc(CNC(=O)OCc2cccnc2)cc1	5.1%	nt	66.4%
Cc1ccc(NC(=O)CN2C(=O)COc3ccc(S(=O)(=O)NC4CCCC4)cc32)cc1Cl	-35.2%	106.4*	-24.8%
CCOCc1cc(CN2CCN(c3cccc(Cl)c3)CC2)c(O)c2ncccc12	-37.0%	0.9	?
SMILES	HTT-AS promoter	DRV1 agonist	HTT prom inh
CCOc1ccc(NC(=O)c2c(NC(=O)c3ccncc3)sc3c2CCC(C(C)(C)C)C3)cc1 (stereo unspecified)	11.0%[11.5 µM]	5.5	-16.0%[11.5 µM]
COc1ccccc1-c1nc(CNC(=O)Nc2ccccc2)c(C)o1	-9.9%	23.0	0.0%
Cc1c(NC(=O)c2ccc(OC(C)C)cc2)cccc1-c1nc2ncccc2o1	-2.0%	88.9*	1.9%
COc1cc(/C=C(\C#N)c2nc3ccccc3n2C)cc(OC)c1OC	?	-1.0	42.1%
COC(=O)C=CC(=O)OC	-30.7%	nt	?
COc1ccc(OC)c(CCNC(=O)c2ccc3[nH]c(C)c(C)c3c2)c1	-22.9%	-7.0	-13.5%
COCCn1ccc2c(OCC(=O)Nc3cccc(C(F)(F)F)c3)cccc2c1=O	-21.2%	?	?
COc1cc(NS(=O)(=O)c2ccc(-c3cc(C)no3)cc2)cc(OC)c1	-86.8%	8.9	1.78µM*
O=C(Nc1ccc(F)cc1F)c1ccc2c(O)c(S(=O)(=O)c3ccc(Cl)cc3)c(=O)[nH]c2c1	-12.6%	2.1	-3.7%
CCc1ccccc1Nc1ncnc2c1cnn2-c1ccc(C)cc1C	-2.3%	?	-2.4%
O=C(CCCCCn1c(=O)[nH]c2ccccc2c1=O)N1CCN(c2cccc(C(F)(F)F)c2)CC1	-30.3%	-9.9	-7.4%
CCCCCCCCCCCCCCCCOP(=O)([O-])OCC[N+](C)(C)C	-18.6%	93.5*	-8.1%
O=C(NCCc1csc2nc(-c3ccccc3F)nn12)c1ccco1	?	17.7	-37.8%
COc1ccc2oc(=O)c(C(=O)Nc3cccc(C(=O)O)c3)cc2c1	?	-2.5	3.98µM*
OCCN(CCO)c1nc(N2CCCCC2)c2nc(N(CCO)CCO)nc(N3CCCCC3)c2n1	-86.3%	108.1*!	-44.6%
O=S(=O)(Nc1nc2n(n1)C(c1ccc(F)cc1)C=C(c1ccccc1)N2)c1ccc(Cl)cc1 (stereo unspecified)	-19.5%	?	-17.9%
CC(C)(C)OC(=O)N[C@H]1CCCCCC=C[C@@H]2C[C@@]2(C(=O)NS(=O)(=O)C2CC2)NC(=O)[C@@H]2C[C@@H](OC(=O)N3Cc4cccc(F)c4C3)CN2C1=O	-22.2%	nt	-13.4%
Clc1ccc(-c2noc3ncnc(N4CCCCC4)c23)cc1	-26.1%	82.5*	-29.3%
CCOC(=O)c1noc2ncn(CC(=O)Nc3ccc(C)c(F)c3)c(=O)c12	-8.6%	76.0*	-9.2%
COc1ccc(/C=C/C(=O)Nc2ccccc2C(=O)O)cc1OC	nt	7.3	nt
Cc1ccc(S(=O)(=O)c2cn(C)c3cc(N4CCCC(C)C4)c(F)cc3c2=O)c(C)c1 (stereo unspecified)	-27.0%	-25.3	?
C[C@](Cc1c[nH]c2ccccc12)(NC(=O)OC1C2CC3CC(C2)CC1C3)C(=O)NC[C@H](NC(=O)CCC(=O)O)c1ccccc1 (stereo partly specified)	-12.4%	nt	26.3%
CCOC(=O)c1cccc(NS(=O)(=O)c2cc(Br)cc3c2N(C(=O)C2CC2)CC3)c1	-49.1%	-4.6	?
COc1ccc(C(=O)N(Cc2cc(OC)c(OC)c(OC)c2)c2ccccn2)cc1	-25.8%	-6.5	?
CN1CCC[C@H]1CCO[C@](C)(c1ccccc1)c1ccc(Cl)cc1	-16.5%	nt	11.5%
COc1ccnc2c1CCCCC2S(=O)c1nc2ccccc2[nH]1 (stereo unspecified)	0.9%	9.9	18.2%
CCN(CC)c1ccc(NC(=O)c2cccn2-c2nnc(N3CCCCC3)s2)c(C)c1	-29.7%	76.5*	?

Compound activity deposited in PubChem BioAssay by National Center for Advancing Translational Sciences (NCATS).
